These results are taken from ChEMBL document CHEMBL4513216, “Probing the Open Global Health Chemical Diversity Library for Multistage-Active Starting Points for Next-Generation Antimalarials” (ACS Infect Dis, 2020).

In all, about 69,000 compounds went through this assay and about 8,600 (12%) showed an effect of 50% or more. Shown is part of a subset that was picked to be rich in strong results.

This experiment has as its system Plasmodium berghei. Put plainly: Screen against P. berghei liver stage (PbLuc), transformed with Luciferase, at 10uM. It is filed as functional, HepG2. As to conditions: tested at 10 uM.
In the case of `O=c1oc(-c2ccc(F)cc2)nn1CC1CCCCO1` (stereo not given), the INHIBITION is listed as 59.3%.

With `CCc1nc(C2CCCN(C(=O)c3cccc(C(N)=O)c3)C2)no1` (stereo not given), the INHIBITION was determined as 19.5%. The figure for `CNc1cc(C2CN(C(=O)c3cscn3)CCO2)nc(C)n1` (stereo not given) is 26.7%. As to `O=c1c(S(=O)(=O)N2CCCC2)cccn1Cc1ccccc1Cl`, the INHIBITION is listed as 29.6%. The figure for `CCCc1nc2c(c(C)c(C)n2CCN(C)C)c(N)c1CC` is 43.8%; for `C[C@H]1C[C@H]2CN(S(=O)(=O)c3ccc(F)cc3)CC[C@H]2O1` it is -7.28%. With `c1ccc(OC[C@@H]2CCC[C@@]23CNCCO3)nc1`, the INHIBITION worked out at 31.3%. For `COC(=O)c1cccc(CNC(=O)c2cc(C(C)C)n(C)n2)c1` the value was -55.1%; for `CN(C)C(=O)[C@H]1CC[C@@H]2[C@@H](CCN2C(=O)N(C)C)O1`, 14.2%; for `Cc1cc(C)n(CC2CCCN2CC(=O)Nc2cc(C(C)C)no2)n1` (stereo not given), -6.44%. For `CC(C)(C)n1ncc(C(=O)NCCCC(N)=O)c1C(F)(F)F` the value was 26.9%; for `CC(C)Nc1nc(O)cc(C(C)n2ncc3ccccc3c2=O)n1` (stereo not given), 29.9%. As to `O=C(C1CCOC1)N1C[C@H]2CN(Cc3cccc(F)c3)C(=O)[C@H]2C1` (stereo not given in full), the INHIBITION is reported as 34.9%. Regarding `Cc1ccc(N2CCCC3(COCCN(c4ccccn4)C3)C2)nn1` (stereo not given), the INHIBITION is 17.2%. The figure for `Cc1nc(C)n(CC2CCCN2Cc2cn3ccccc3n2)n1` (stereo not given) is -17.6%; for `CCOc1ccc(-n2nc(C)c(CC(C)=O)c2C)cc1C(N)=O` it is 52.8%; for `CC(=O)N1CCCCC1c1nc(C)cc(-c2ccccc2C(=O)O)n1` (stereo not given) it is 15.9%. On to `COCCN1CCn2c(CN(C)C(C)C)cnc2C1`, for which the INHIBITION is recorded as -8.28%. For `CCOC(=O)N1CC(=O)N(Cc2cccc(OC)c2OC)CC(O)C1` (stereo not given) the value was 0.284%. The figure for `Cc1nn(C)c(C)c1OCC(=O)NCC(O)Cc1ccccc1` (stereo not given) is 67.4%; for `c1ccc(NC[C@@H]2CCC[C@@H]3CN(c4ncccn4)C[C@@H]32)nc1` it is 48.4%; for `COCCN1CC(Nc2nc(C3CCCC3)nc3c2cnn3C)CC1=O` (stereo not given) it is 25.1%.

For the compound `Cn1nc(C2CCCN(Cc3ccccc3)C2)c2nccnc21` (stereo not given), the INHIBITION came to 64.9%.

With `Cc1ccc2c(n1)N(CCN(C)C)CCN(C(=O)c1ccoc1)C2`, the INHIBITION was 48.6%.

Take `O=c1n(CCNCc2cccc3ccccc23)nc2ccccn12`: the INHIBITION was found to be 28.8%. For `CC(=O)c1ccc(S(=O)(=O)NCc2cccnc2N(C)C)cc1` the value was 66.7%; for `O=C(CN1CCS(=O)(=O)CC1)NC1CCOc2ccccc21` (stereo not given), -22.4%; for `CC(CN1CCCC1=O)NC(=O)NCc1ccccc1-n1cccn1` (stereo not given), 48.6%. The figure for `COCC(=O)N1CCC(c2cc3nc(C)cc(C(F)(F)F)n3n2)CC1` is 20.15%; for `CC1CCN(C(=O)[C@H]2C[C@@H]3CCN(CC4CCOCC4)C[C@H]3O2)CC1` it is -7.24%.

For the compound `COc1cc(N2CC3(CCN(c4ncccn4)C3)C2)ncn1`, the INHIBITION was 12.1%. The figure for `CN(c1ccc(C(=O)NCCCN2CCOCC2)c(Cl)c1)S(C)(=O)=O` is 46.8%; for `Cc1c(CN2CCCC(C(=O)Nc3ccccc3)C2)cc(C#N)n1C` (stereo not given) it is 74%; for `CC(=O)N1CCC(c2nccnc2-c2ccc(F)c(F)c2)CC1` it is 26.8%.

As to `COc1cccc2c(=O)n(C3CCCNC3)cnc12` (stereo not given), the INHIBITION came out at 61%. Consider `COc1ccc(CNC(=O)N2CCOCC2C2CC2)cc1C` (stereo not given), for which the INHIBITION amounted to 66.7%.

For `Cn1ccc(C(=O)NCCOc2ccc(C(C)(C)C)cc2)cc1=O`, the INHIBITION was 20.3%. `COc1nc2ccn(CCc3cnccn3)c(=O)c2cc1C#N`: the INHIBITION was 72.6%. For `CC(C)Nc1cc(N2CCC(n3cc(CCO)nn3)CC2)ncn1` the value was 19.3%; for `CNC(=O)C1(c2cnccn2)CCCN1C(=O)c1ccccc1` (stereo not given), 35.2%. `COCCN(C)C[C@@H]1CCC[C@@H]2CN(c3cc(OC)ncn3)C[C@@H]21`: the INHIBITION amounted to 41.5%. For `Cc1nc(NCCc2noc(C3CCCO3)n2)c2sccc2n1` (stereo not given) the value was 82.2%. Regarding `COCCOCC(=O)N1CCc2cc(Cl)cc(Cl)c2C1`, the INHIBITION came out at 1.86%. `Cc1cc(C[S+]([O-])Cc2ccccc2C)no1` (stereo not given): the INHIBITION is listed as -23.3%. The figure for `CC(C)CN1CCC(NC(C)c2ccccc2-n2cccn2)CC1` (stereo not given) is 89.1%. For `O=C(Nc1cccnc1-n1cc(Cl)cn1)C1CCCC1` the value was 48%; for `CC(C)N1CCC(CC(=O)N2CCC(C(O)c3nccn3C)CC2)CC1` (stereo not given), 46.7%. The figure for `Cc1cccc(NC(=O)N2CCCn3cnc(CN4CCCC4)c3C2)c1` is 15.1%; for `Cc1ccc2c(c1)[C@@H](CC(=O)N(C)C)CCO2` it is 14.5%; for `CNCc1ccc(Oc2cncc(C)n2)cc1` it is -1.84%. With `O=C(c1ccncc1)N1CCCC1C1CCN(Cc2ccccc2)CC1` (stereo not given), the INHIBITION stood at 51.1%. For `Cn1ccnc1C(=O)N1C[C@@H]2CCN(c3cnccn3)C[C@@H]2C1` the value was 31.2%.

Regarding `NCc1cccc(-c2cccnc2C(=O)NCCN2CCCC2)c1`, the INHIBITION was found to be -8.58%. On to `Cn1cc(-c2ccc(C3CCCCN3Cc3cccnc3)cn2)cn1` (stereo not given), for which the INHIBITION was 9.05%.

In the case of `CCc1nc(CN2CCN(C(C)c3nc(C4CC4)no3)CC2)no1` (stereo not given), the INHIBITION turned out to be -23.9%.
